Assay results taken from PubChem BioAssay (NCI).
Values joined by “and” are separate entries in the source; they are usually repeats but may differ in a detail not shown here. Equal values may be shown once. The panel holds about 83,000 compounds, 20% with a hit somewhere; the sample as a whole holds those more often.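 48-hour exposure, single concentration, 96-well plates; percent growth endpoint where 0 means no net growth. Active: below 10.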 Active and inactive are the calls of the source.

Key:
Assay in all cases: NCI-60 one-dose screen, 48 h (100 = growth as untreated, 0 = no growth, -100 = all killed)
Settings in all cases: 10 µM unless noted
T-47D breast = test system: T-47D breast
BT-549 breast = test system: BT-549 breast
MDA-MB-435 melanoma = test system: MDA-MB-435 melanoma
SW-620 colon = test system: SW-620 colon
MCF7 breast = test system: MCF7 breast
HCT-116 colon = test system: HCT-116 colon
HCC-2998 colon = test system: HCC-2998 colon
KM12 colon = test system: KM12 colon

Row | Compound | growth (T-47D breast) | growth (BT-549 breast) | growth (MDA-MB-435 melanoma) | growth (SW-620 colon) | growth (MCF7 breast) | growth (HCT-116 colon) | growth (HCC-2998 colon) | growth (KM12 colon)
1 | CN(C)CCN1C(=O)c2c(c3c4ccccc4n4c3c3c2c2ccccc2n3C2CC(O)C(O)C4(C)O2)C1=O (configuration not stated) | 30.1% (inactive) | 62.9% (inactive) | 32.1% (inactive) | 18.5% (inactive) | 6.41% (active) | 22.4% (inactive) | 26.4% (inactive) | 34.2% (inactive)
2 | CCCCCCCCCCCCCCCC(=O)O[C@@H]1[C@@H](O)[C@@H](O)C([C@H](NC(=O)[C@@H]2C[C@@H](CCC)CN2C)[C@H](C)Cl)O[C@@H]1SC (some centres not stated) | 96.1% (inactive) | 99.4% (inactive) | 107% (inactive) | 114% (inactive) | 102% (inactive) | 103% (inactive) | 115% (inactive) | 101% (inactive)
3 | NS(=O)(=O)OCC1OC(n2cnc3cncnc32)C(O)C1O (configuration not stated) | 7.17% [0.1 µM] (active) and 10.8% [0.1 µM] (inactive) | 36% [0.1 µM] (inactive) and 32.4% [0.1 µM] (inactive) | 1.21% [0.1 µM] (active) and 13.3% [0.1 µM] (inactive) | 5.5% [0.1 µM] (active) and 6.37% [0.1 µM] (active) | 5.2% [0.1 µM] (active) and 3.48% [0.1 µM] (active) | 2.55% [0.1 µM] (active) and 6.83% [0.1 µM] (active) | 30.7% [0.1 µM] (inactive) and 22.9% [0.1 µM] (inactive) | 14% [0.1 µM] (inactive) and 10.4% [0.1 µM] (inactive)
4 | O=C(Nc1ccccc1C(=O)N/N=C(\c1ccccc1)c1ccccn1)c1ccccc1 | 13.3% (inactive) | 31.3% (inactive) | 27.7% (inactive) | 29.2% (inactive) | 9.02% (active) | 20.7% (inactive) | 29.7% (inactive) | 21.6% (inactive)
5 | Nc1ncc(-c2ccc3ncnc(N4CCc5ccc(Cl)cc54)c3c2)cc1C(F)(F)F | 12% (inactive) | -2.6% (active) | 13.7% (inactive) | 34.8% (inactive) | 7.34% (active) | 23.3% (inactive) | 22.3% (inactive) | 13.4% (inactive)
6 | COc1cc(NS(=O)(=O)C(C)C)cc(-c2cc(-c3ccc(N4CCNCC4)cc3)cnc2N)c1 | 81.9% (inactive) | 78.4% (inactive) | 92.5% (inactive) | 82% (inactive) | 81.2% (inactive) | 14.2% (inactive) | 80.5% (inactive) | 48.3% (inactive)
7 | Cc1ccc(NC(=O)c2sc3nc(C)c(C(=O)c4ccccc4)cc3c2N)cc1 | 87.7% (inactive) | 84.7% (inactive) | 39.5% (inactive) | 90.8% (inactive) | 70.9% (inactive) | 97.7% (inactive) | 106% (inactive) | 76.2% (inactive)
8 | O=[N+]([O-])c1ccc(S(=O)Cc2ccccc2)c([N+](=O)[O-])c1 (configuration not stated) | 29.7% (inactive) and -21.4% (active) | 66.3% (inactive) and 67.5% (inactive) | 76.2% (inactive) and 78% (inactive) | -71.3% (active) and -38.1% (active) | 41.1% (inactive) and 5.89% (active) | -88.5% (active) and -82.3% (active) | 97.2% (inactive) and 97.5% (inactive) | 77.1% (inactive) and 101% (inactive)
9 | CCOC(=O)C(=CCC(C)C)C(=O)OCC | 88.2% (inactive) | 93.1% (inactive) | 99.7% (inactive) | 105% (inactive) | 99.5% (inactive) | 98.9% (inactive) | 92.4% (inactive) | 110% (inactive)
10 | OCc1cc(CN2CCCCC2)c(O)c2ncccc12 | 57.4% (inactive) | 59.7% (inactive) | 77% (inactive) | 39.7% (inactive) | 44.7% (inactive) | 44.1% (inactive) | 51.6% (inactive) | 30.2% (inactive)
11 | Cc1ccc(-c2nc(SCC(=O)c3ccc(C#N)cc3)[nH]c(=O)c2C#N)cc1 | 100% (inactive) | 101% (inactive) | 106% (inactive) | 112% (inactive) | 96.5% (inactive) | 88.9% (inactive) | 107% (inactive) | 93.6% (inactive)
12 | O=C(O)c1ccccc1Cc1ccc(F)c2ccccc12 | 101% (inactive) and 108% (inactive) | 134% (inactive) and 106% (inactive) | 110% (inactive) and 109% (inactive) | 105% (inactive) and 95.8% (inactive) | 99.2% (inactive) and 102% (inactive) | 120% (inactive) and 101% (inactive) | 109% (inactive) and 103% (inactive) | 103% (inactive) and 104% (inactive)
13 | Nc1ccc(-c2ccc(N)c(Br)c2)cc1Br | 40.9% (inactive) | 34% (inactive) | 1.83% (active) | 47% (inactive) | 17.9% (inactive) | 23.6% (inactive) | 64.6% (inactive) | 37.3% (inactive)
14 | O=C1OCC2=C1C(c1cccc([N+](=O)[O-])c1)c1cc3c(cc1N2CCO)CCC3 (configuration not stated) | 65.9% (inactive) | 31.5% (inactive) | -34.9% (active) | 22.2% (inactive) | 20% (inactive) | 7.18% (active) | 6.84% (active) | 15.7% (inactive)
15 | C#CCOc1cccc(Nc2ncc3ncn(C4CCN(C(=O)CCl)C4)c3n2)c1 (configuration not stated) | -10.5% [6.25 µM] (active) | 29.3% [6.25 µM] (inactive) | 35.2% [6.25 µM] (inactive) | -41.4% [6.25 µM] (active) | 8.03% [6.25 µM] (active) | 0.194% [6.25 µM] (active) | 74.9% [6.25 µM] (inactive) | 87.5% [6.25 µM] (inactive)
16 | CN(C)CCCn1c2c(c3ccc(N4CCNCC4)cc3c1=O)C(=O)c1ccccc1-2 | 44% (inactive) | 54.2% (inactive) | 20% (inactive) | -21.6% (active) | -28.2% (active) | -89.1% (active) | -68.9% (active) | -32.1% (active)
17 | COc1cc(/C=C2/C=C(c3ccc(C(C)(C)C)cc3)N(CCc3ccc(S(N)(=O)=O)cc3)C2=O)cc(OC)c1OC | 18.2% (inactive) | 48.1% (inactive) | 52.8% (inactive) | 63.3% (inactive) | 13.1% (inactive) | 23.5% (inactive) | 32.2% (inactive) | 43.8% (inactive)
18 | COc1cc2nc3cc([N+](=O)[O-])ccc3c(NCCNCC(C)(C)O)c2cc1OC | -3.16% (active) | -75.6% (active) | -86.8% (active) | -15.2% (active) | -14.1% (active) | -20.9% (active) | -53.3% (active) | -7.24% (active)
19 | C#Cc1cc(C(=O)Nc2ccc(CN3CCN(C)CC3)c(C(F)(F)F)c2)ccc1C | 79% (inactive) | 101% (inactive) | 28.1% (inactive) | 81.3% (inactive) | 70.1% (inactive) | 47.8% (inactive) | 90.2% (inactive) | 70.3% (inactive)
20 | Cc1ccc2[nH]c(=S)[nH]c(=O)c2c1 | 89% (inactive) | 101% (inactive) | 101% (inactive) | 103% (inactive) | 99.8% (inactive) | 101% (inactive) | 98.2% (inactive) | 100% (inactive)
21 | Cc1nc2cccc(NCCCCC(=O)NO)c2c(=O)n1-c1ccccc1 | 54.5% (inactive) | 86.8% (inactive) | 53.8% (inactive) | 47.5% (inactive) | 57.9% (inactive) | 27.3% (inactive) | 82% (inactive) | 73.8% (inactive)
22 | Oc1ccccc1C=Nc1ccc(N2CCN(c3ccccc3)CC2)cc1 | 81.7% (inactive) | 54.8% (inactive) | 96.5% (inactive) | 110% (inactive) | 84% (inactive) | 87.1% (inactive) | 90.2% (inactive) | 103% (inactive)
23 | CC(=NCc1ccccc1)c1ccc(O)cc1O | 92.2% (inactive) | 91.9% (inactive) | 114% (inactive) | 109% (inactive) | 97.8% (inactive) | 104% (inactive) | 92.5% (inactive) | 104% (inactive)
24 | COc1ccc(-c2c[nH]c(C(=O)O)c2-c2cc(OC)c(OC)c(OC)c2)cc1 | 15.3% (inactive) | 65.8% (inactive) | -21.3% (active) | 23.6% (inactive) | 24.2% (inactive) | 29.6% (inactive) | 84.6% (inactive) | 25% (inactive)
25 | CCCCC1=C(Br)C(=O)c2nc(C)ccc2C1=O | 65.7% (inactive) | 90% (inactive) | 102% (inactive) | 60.2% (inactive) | 82.1% (inactive) | 42.7% (inactive) | 108% (inactive) | 98.7% (inactive)
26 | CC1=C2[C@@H](CC1)[C@]1(C)O[C@@](C3CC3)(C[C@H]1OC(=O)CO)[C@H]2OC(=O)/C=C/c1ccccc1 | 82.2% (inactive) | 6.63% (active) | 104% (inactive) | 103% (inactive) | 96.4% (inactive) | 89.4% (inactive) | 88.4% (inactive) | 97.1% (inactive)
27 | CCN1CCN(C(=O)[C@]23CC[C@@H](C)[C@H](C)[C@@H]2C2=CC[C@@H]4[C@@]5(C)CCC(=O)C(C)(C)[C@@H]5CC[C@@]4(C)[C@]2(C)CC3)CC1 | 8.54% (active) | -26% (active) | 11% (inactive) | -50.4% (active) | 4.77% (active) | -48.3% (active) | 0.569% (active) | 6.9% (active)
28 | O=S(=O)(O)c1ccc(N=Nc2ccc(N=Nc3cccc4ccccc34)c(S(=O)(=O)O)c2)cc1 | 81.3% (inactive) | 108% (inactive) | 108% (inactive) | 96.2% (inactive) | 78.1% (inactive) | 102% (inactive) | 108% (inactive) | 104% (inactive)
29 | O=c1c2c([nH]c3ccccc13)CCCC2 | 105% (inactive) and 55.5% (inactive) | 106% (inactive) and 59% (inactive) | 103% (inactive) and -56.9% (active) | 92.6% (inactive) and 16.1% (inactive) | 88.7% (inactive) and 17.7% (inactive) | 95.6% (inactive) and 23.5% (inactive) | 55.5% (inactive) | 99.2% (inactive) and 19.7% (inactive)
